Unmarked numbers belong to inactive results. Inconclusive results are not listed. Activity calls are given as the source filed them. Unless noted, calls come from the whole dose curve; as a rule, active = well fitted curve in the direction sought with a large enough effect in the repeat runs; inconclusive = weak or mixed curves; inactive = no such curve, though single readings can be large; an effect the other way counts as inactive or inconclusive.

The values that follow come from PubChem BioAssay (Tox21).

The nature of test [1]: qHTS assay to identify small molecule agonists of the hypoxia (HIF-1) signaling pathway (AID 1224846; active = well fitted activation curve with a large enough effect in the signal ratio in the repeat runs, not every such curve was filed as active; the % refers to the signal ratio). The method in brief: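 Compounds from the Tox21 10K library, dissolved in DMSO, are tested for induction of a hypoxia response element–controlled beta-lactamase reporter in ME-180 cells. Exposure lasts 17 hrs at 37C after a 5 hr settling period, followed by CCF4-AM FRET substrate.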

Test [2] can be described thus: qHTS assay to identify small molecule agonists of H2AX - cell viability counter screen (AID 1224847; calls by dose curve; note: top concentration of the series differs between compounds; nearly all actives have a fitted effect of over 30% in size). The method in brief:
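Wild-type CHO-K1 cells (10% FBS medium) were plated overnight at 37C, exposed to compounds at 15 concentrations for 3 hr at 37C (0.76% DMSO final), and viability was read as CellTiter-Glo luminescence after 30 min at room temperature.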
Background: In qHTS, concentration-response curves come from the screen itself.

The nature of test [3]: qHTS RealTime-Glo MT Cell Viability Assay in HepG2 cells - 24 hour (AID 1224867). Note: nearly all actives have a fitted effect of over 50% in size. The method in brief:
(§1)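 Cells + NanoLuc/prosubstrate dispensed (600 cells/well) → 5 h at 37 C/5% CO2 → compounds in DMSO transferred → 40 h incubation at 37 C, luminescence read at 0, 8, 16, 24, 32, 40 h.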

A short description of test [4]: qHTS RealTime-Glo MT Cell Viability Assay in HEK293 cells - 32 hour (AID 1224868). Note: nearly all actives have a fitted effect of over 50% in size. Note: potency is the fitted concentration of half-maximal effect. The method in brief:
(§2)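 Tox21 10K qHTS, HEK293, 600 cells/well, RealTime-Glo reagent co-dispensed with cells; 5 h preincubation, compound by pintool, 37 C, luminescence at 0–40 h.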

Test [5] is described as follows: A CellTox Green Cytotoxicity Assay to monitor cytotoxicity in HEK293 cells - 0 hour (AID 1224869). Note: nearly all actives have a fitted effect of over 50% in size. The method in brief:
(§3)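 Cells (HEK293, 600/well) and dye reagent are dispensed together. After 5 h at 37 C, 23 nL compound is pinned in. Plates stay at 37 C for 40 h with fluorescence read at 0h, 8h, 16h, 24h, 32h and 40h.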

Test [6] is described as follows: qHTS RealTime-Glo MT Cell Viability Assay in HepG2 cells - 40 hour (AID 1224870). Note: nearly all actives have a fitted effect of over 50% in size. The method in brief:
(§4)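 HepG2 cells mixed with RealTime-Glo MT reagents (NanoLuc plus cell-permeant prosubstrate) were seeded at 600 cells/well, incubated 5 h at 37 C/5% CO2, then pinned with compounds in DMSO; nonlytic luminescence tracked viability during 40 h treatment.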

A short description of test [7]: A CellTox Green Cytotoxicity Assay to monitor cytotoxicity in HEK293 cells - 40 hour (AID 1224871). Note: nearly all actives have a fitted effect of over 45% in size. The method in brief: as §3
The nature of test [8]: qHTS RealTime-Glo MT Cell Viability Assay in HEK293 cells - 16 hour (AID 1224872). Note: nearly all actives have a fitted effect of over 50% in size. Note: potency is the fitted concentration of half-maximal effect. The method in brief:
as §2

Test [9] in a line: qHTS RealTime-Glo MT Cell Viability Assay in HepG2 cells - 8 hour (AID 1224873). Note: nearly all actives have a fitted effect of over 55% in size. The method in brief:
as §4

Test [10] in a line: qHTS RealTime-Glo MT Cell Viability Assay in HEK293 cells - 40 hour (AID 1224874). Note: nearly all actives have a fitted effect of over 50% in size. Note: potency is the fitted concentration of half-maximal effect. The settings on record: RealTime-Glo luminescence; max response: stronger effect = lower value. The method in brief:
(§5)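 Real-time viability in HEK293: signal arises when living cells convert a prosubstrate for NanoLuc in the medium, so luminescence tracks viable cell number. Compound (23 nL, DMSO) added 5 h post-seeding; kinetic reads at 0–40 h, 37 C.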

Test [11] in a line: A CellTox Green Cytotoxicity Assay to monitor cytotoxicity in HEK293 cells - 24 hour (AID 1224875). Note: nearly all actives have a fitted effect of over 45% in size. The method in brief: as §3
The nature of test [12]: A CellTox Green Cytotoxicity Assay to monitor cytotoxicity in HepG2 cells - 16 hour (AID 1224876). Note: nearly all actives have a fitted effect of over 45% in size. The method in brief: (§6)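 Cells and non-lytic dye reagent are dispensed together (600 HepG2 cells/well) and incubated 5 h before DMSO compound transfer. Kinetic fluorescence is then recorded in the same wells during 40 h at 37 C.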
Test [13] in a line: qHTS RealTime-Glo MT Cell Viability Assay in HepG2 cells - 32 hour (AID 1224877). Note: nearly all actives have a fitted effect of over 55% in size. The method in brief:
as §1

The nature of test [14]: A CellTox Green Cytotoxicity Assay to monitor cytotoxicity in HepG2 cells - 24 hour (AID 1224878). Note: nearly all actives have a fitted effect of over 45% in size. The method in brief: as §6
The nature of test [15]: A CellTox Green Cytotoxicity Assay to monitor cytotoxicity in HepG2 cells - 40 hour (AID 1224879). Note: nearly all actives have a fitted effect of over 40% in size. The method in brief: as §6
A short description of test [16]: qHTS RealTime-Glo MT Cell Viability Assay in HEK293 cells - 0 hour (AID 1224880). The method in brief:
as §5

The nature of test [17]: A CellTox Green Cytotoxicity Assay to monitor cytotoxicity in HEK293 cells - 32 hour (AID 1224881). Note: nearly all actives have a fitted effect of over 40% in size. The method in brief: as §3
A short description of test [18]: qHTS assay to identify small molecule agonists of the estrogen related receptor (ERR) signaling pathway from Tox21 library (AID 1224849; calls by dose curve; note: nearly all actives have a fitted effect of over 15% in size). The settings on record: ERR reporter cell line, ONE-Glo luciferase, 18 h; at 92.4 µM (top of the series) unless noted. The method in brief: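 Cells carrying the ERR reporter were plated and allowed to settle for 6 h, exposed to library compounds for 18 h at 37 C, then lysed with ONE-Glo and luminescence measured.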

Test [19] can be described thus: qHTS assay to identify small molecule antagonists of the estrogen related receptor (ERR) signaling pathway from Tox21 library (AID 1224848). Note: nearly all actives have a fitted effect of over 50% in size. Note: potency is the fitted concentration of half-maximal effect. The method in brief: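 Tox21 10K compounds in DMSO tested for ERR pathway antagonism in NTP's ERR cell line; 18 h, 37 C exposure; ONE-Glo luminescence.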
% is set by controls: 0 for no effect and ±100 for the full control effect.

On to `C=C(C)C(=O)OCCN(C)C`, for which the call in test [1] was inactive. Also, the Potency result in [2], in [3], in [4], in test [5], in [6] and in [7] was “inactive” throughout. Moreover, the Potency result in [8], in [9], in test [11], in test [12], in test [13] and in [14] was “inactive” in each case. Also, the Potency entry in [15], in test [16] and in test [17] was “inactive” each time. Also, the max response in test [10] is 0.256%.

Regarding `O=S1(=O)N=C(O)c2ccccc21`, the call in test [1] was inactive. For the same molecule, the Potency entry in test [2], in test [3], in test [4], in test [5], in [6] and in test [7] was “inactive” in each case. The Potency result in test [8], in test [9], in [11], in test [12], in [13] and in test [14] was “inactive” each time. Also, the Potency result in [16] and in test [17] was “inactive” throughout. Besides, the max response in [10] was 2.61%.

As for `Cc1ccc(C(N)=O)cc1N`, in test [1], the call was inactive. Moreover, the Potency result in test [2], in [3], in [4], in [5], in [6] and in test [7] was “inactive” throughout. The Potency entry in test [8], in test [9], in [11], in [12], in test [13] and in test [14] was “inactive” in each case. The Potency entry in test [15] and in [17] was “inactive” each time. In addition, the activity change, positive = activation in [18] was -0.06%. Also, in test [10], the max response is 10%.

`CC/C(=C\C(=N/O)C(N)=O)C(C)[N+](=O)[O-]` (stereo unspecified): in test [1], the result was inactive. Besides, the Potency entry in test [2], in test [3], in [4], in test [5], in test [6] and in [8] was “inactive” throughout. Also, the Potency entry in test [9], in test [12], in test [13], in test [14], in [15] and in [17] was “inactive” each time. In addition, the activity change, positive = activation in test [18] is 4.01%. Moreover, the max response in test [10] was 22.3%.

Regarding `CCCCOc1ccc(CC(=O)NO)cc1`, in test [1], the call was inactive. In addition, the Potency entry in test [2], in test [3], in test [5], in test [6], in [7] and in test [9] was “inactive” in each case. For the same molecule, the Potency entry in test [11], in test [12], in [13], in test [14], in test [16] and in test [17] was “inactive” throughout. Moreover, in test [8], the Potency was 2.68 µM (active).

For `CCCCOC(O)CC` (stereo unspecified), in [1], the outcome was inactive. Moreover, the Potency entry in [2], in test [3], in test [4], in [5], in [6] and in test [7] was “inactive” in each case. Besides, the Potency result in test [8], in test [9], in test [11], in test [12], in test [13] and in test [14] was “inactive” each time. The Potency result in test [15], in [16] and in test [17] was “inactive” throughout. Further, the max response in test [10] was 3%.

Consider `CC(=O)Nc1ccc(/C=N/NC(N)=S)cc1`, for which, in test [1], the outcome was inactive. Also, the Potency result in [2], in test [3], in test [4], in test [5], in [6] and in [7] was “inactive” each time. Also, the Potency result in test [8], in test [9], in test [11], in test [12], in test [13] and in [14] was “inactive” in each case. The Potency result in [15], in test [16] and in test [17] was “inactive” throughout. Further, in test [10], the max response was 0.836%.

With `C1=Cc2ccccc2C1`, the molecule was called inactive in [1]. For the same molecule, the Potency entry in test [2], in test [19], in test [3], in test [4], in test [5] and in [6] was “inactive” in each case. The Potency entry in test [7], in test [8], in test [9], in test [11], in test [13] and in [14] was “inactive” each time. Besides, the Potency entry in [15], in test [16] and in [17] was “inactive” in each case. The activity change, positive = activation in test [18] is 2.75%. For the same molecule, the max response in test [10] is 6.96%.

On to `CC(=O)CC(=O)c1ccccc1`, for which the outcome in [1] was inactive. The Potency result in test [2], in [19], in test [3], in test [5], in [6] and in test [7] was “inactive” throughout. The Potency result in test [8], in test [9], in test [11], in [13], in test [14] and in test [16] was “inactive” throughout. Besides, the Potency result in test [17] was “inactive”. The activity change, positive = activation in test [18] was 14.5%.

Turning to `O=C1Nc2cc(Cl)ccc2Oc2ccccc21`, the outcome in test [1] was inactive. Moreover, the Potency entry in test [2], in test [3], in [4], in test [5], in test [6] and in test [7] was “inactive” each time. Moreover, the Potency entry in test [8], in test [9], in test [11], in test [12], in test [13] and in [14] was “inactive” throughout. Besides, the Potency result in [15], in test [16] and in test [17] was “inactive” throughout. In test [10], the max response is 5.17%.

In the case of `CC(=O)N(O)CCCCCNC(=O)CCC(=O)N(O)CCCCCNC(=O)CCC(=O)N(O)CCCCCN`, in test [1], the molecule was classed as inactive. The Potency result in test [2], in test [3], in [5], in test [6], in [7] and in [8] was “inactive” throughout. The Potency entry in test [9], in [11], in [13], in [14], in test [15] and in test [16] was “inactive” throughout. The Potency entry in test [17] was “inactive”. Further, the Potency in [19] was 26.6 µM (active); in test [10], 21.3 µM (active). Besides, the activity change, positive = activation in test [18] was -34.7% [at 42.5 µM].

With `CCOC(=O)C1=NN(c2ccccc2)C(=O)C1`, the result in [1] was inactive. In addition, the Potency result in [2], in test [3], in test [4], in test [5], in test [6] and in [8] was “inactive” in each case. For the same molecule, the Potency result in [9], in test [11], in test [13], in test [14], in test [15] and in [16] was “inactive” in each case. Further, the Potency result in test [17] is “inactive”. Moreover, the max response in [10] was 1.57%.

Regarding `CCCOc1ccc2nc(NC(=O)OC)[nH]c2c1`, the molecule was classed as inactive in [1]. The Potency result in test [2], in test [3], in test [5], in [6], in [7] and in [8] was “inactive” each time. Further, the Potency entry in test [9], in test [11], in test [12], in test [13], in test [14] and in test [17] was “inactive” throughout.

Take `O=C1[C@H](CC[C@H](O)c2ccc(F)cc2)[C@@H](c2ccc(O)cc2)N1c1ccc(F)cc1`: the molecule was called inactive in [1]. Moreover, the Potency result in [2], in test [3], in test [5], in test [6], in test [7] and in [9] was “inactive” each time. Besides, the Potency entry in test [11], in test [12], in [13], in test [14], in test [15] and in [16] was “inactive” each time. Moreover, in test [17], the Potency entry is “inactive”. The figures for the Potency in test [19], in [4] and in test [10] were 26.6 µM (active), 19 µM (active) and 19 µM (active), respectively. Further, the activity change, positive = activation in test [18] was -42.1% [at 42.5 µM].
